High-throughput results as filed in PubChem.
FBPA coupling cs: qHTS Assay for Inhibitors of Fructose-1,6-bisphosphate Aldolase from Giardia Lamblia: Coupling assay counterscreen; 0.67% of 290,000 active; AID 2472, 2010; coupling enzyme system counterscreen, AmpLite Red fluorescence; activity change, negative = inhibition, % at 58.2 µM, hits read low; in the data active means activity change below about -30%
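Counterscreen lacking aldolase: glyceraldehyde-3-phosphate coupling-enzyme reagent preincubated 10 min at RT with compound (at 57.5 uM final), then substrate/coupling system with AmpLite Red added; fluorescence read at 525/598 nm after 20 min RT.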
aGlu spleen mod: qHTS Assay for Inhibitors and Activators of Human alpha-Glucosidase From Spleen Homogenate; AID 2112, 2009; Potency, µM (highest dose often 79.9 µM), for the others: top-dose activity change, negative = inhibition, actives largely listed as inhibitors; human spleen homogenate, 4-MU-alpha-glucoside fluorescence; 0.006% of 240,000 active;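 further: potency means the concentration at half of the fitted maximal effect; 0% = enzyme with vehicle and -100% = no enzyme basal signal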
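Human spleen homogenate (1 ug) incubated with compounds and 1 mM 4-methylumbelliferyl-alpha-D-glucopyranoside in pH 5.0 citrate/phosphate buffer, 37 C, 40 min. Stopped at pH 10; 4-MU fluorescence (Ex 365/Em 440 nm); AC50 by Hill fit.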
B2AR arrestin: qHTS assay of beta-arrestin-biased ligands of beta2-adrenergic receptor; Beta-2 adrenergic receptor (Homo sapiens), P07550; beta-arrestin recruitment to beta2AR, cell-based reporter; Potency, µM (series often up to 46.1 µM), for the others: at the highest dose activation, hits mostly activators; 0.02% of 330,000 active; AID 492947, 2010;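 further: potency means the concentration at half of the fitted maximal effect; 0% = DMSO controls and full agonism = EC100 isoproterenol or metaproterenol; nearly all actives have a fitted effect of over 65% in size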
Target sequence (P07550 whole entry, looked up): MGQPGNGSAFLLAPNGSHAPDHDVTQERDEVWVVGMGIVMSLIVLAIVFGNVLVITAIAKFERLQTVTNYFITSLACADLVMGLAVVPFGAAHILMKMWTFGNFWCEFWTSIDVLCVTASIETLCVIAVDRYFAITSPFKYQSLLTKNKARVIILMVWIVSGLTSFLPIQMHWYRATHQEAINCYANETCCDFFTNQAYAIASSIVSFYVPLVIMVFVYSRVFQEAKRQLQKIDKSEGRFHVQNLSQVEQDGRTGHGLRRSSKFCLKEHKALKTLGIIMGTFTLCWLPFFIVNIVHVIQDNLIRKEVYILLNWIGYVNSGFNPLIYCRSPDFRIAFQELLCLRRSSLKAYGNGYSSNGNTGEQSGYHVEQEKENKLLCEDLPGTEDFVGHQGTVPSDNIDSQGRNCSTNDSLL
GAA inh: qHTS Assay for Inhibitors of Human alpha-Glucosidase as a Potential Chaperone Treatment of Pompe Disease; Lysosomal alpha-glucosidase (Homo sapiens), P10253; purified human GAA, 4-MU-alpha-glucoside fluorescence; Potency, µM (highest dose often 76.9 µM), inactives show top-dose activity change, negative = inhibition, usual class: inhibitors; 0.005% of 200,000 active; AID 1466, 2008;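 further: potency means the concentration at half of the fitted maximal effect; plate controls were uninhibited enzyme wells for no effect and no-enzyme background for full effect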
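Endpoint fluorogenic read: 20 min room-temperature reaction of 4 nM human alpha-glucosidase with 400 uM 4-methylumbelliferyl-alpha-D-pyranoside, pH 5.0, quenched with 1M NaOH/1M glycine pH 10. AC50 from Hill modeling.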
GAA glycogen mod: qHTS Assay for Inhibitors and Activators of Human alpha-Glucosidase Cleavage of Glycogen | 0.38% of 300,000 active | Lysosomal alpha-glucosidase (Homo sapiens), P10253 | Potency, µM (top dose mostly 76.4 µM), without a hit: at the top dose activity change, negative = inhibition, actives largely listed as inhibitors | AID 2100, 2009 | recombinant GAA, glycogen substrate, Amplex Red glucose oxidase fluorescence;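 further: potency means the concentration at half of the fitted maximal effect; 0% = full enzyme reaction and -100% = no-enzyme basal signal; the screen sought inhibitors and activators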
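Recombinant enzyme (4 nM final) with compounds titrated up to 77 uM and bovine liver glycogen (30 ug) in citrate pH 5.0, 0.01% Tween-20, 37 C 40 min. Released glucose detected by Amplex Red/glucose oxidase (Ex 573/Em 610); AC50 from Hill fits.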
* hit, by the source's call; ? = inconclusive; nt = not tested or not shown; [ ] = remark or other dose. Rows were chosen to be rich in hits. Some 0.85% of all compounds tested hit in one or more screens of this group. Unless noted, the call rests on the fitted dose curve; in most records, active means well fitted curve in the direction sought with a large enough effect; inconclusive means small, poorly fitted or top-dose-only effect, or another doubt; inactive means no such curve, though single readings can be large; an effect the other way counts as inactive or inconclusive. Unless noted, on the % scale 0 is the no-effect control and ±100 the full control effect.

SMILES	FBPA coupling cs	aGlu spleen mod	B2AR arrestin	GAA inh	GAA glycogen mod
CCCn1cnc2cc(NCc3ccccn3)ccc21	-28.2	1.6%	-0.7%	-0.5%[15.4 µM]	-7.1%
Cc1ccc(C)n1-c1ccccc1N	-55.9*	-10.3%	-0.7%	-18.6%	?
COc1ccc(N/C=C2\CCc3ccccc3C2=O)cc1	-39.2*	-9.7%	-0.2%	4.2%	-26.7%
O=S(=O)(O)c1ccc2c(c1)-c1nc-2nc2[nH]c(nc3nc(nc4[nH]c(n1)c1ccc(S(=O)(=O)O)cc41)-c1ccc(S(=O)(=O)O)cc1-3)c1ccc(S(=O)(=O)O)cc21	-9.2	1.4%	nt	nt	nt
CCN(CCN(C)C)C(=O)c1ccc2c(c1NCCO)C(=O)c1ccccc1C2=O	-37.3*	3.1%	0.1%	-1.2%	1.5%
O=C(/C=C/c1ccco1)N(Cc1cccc(F)c1)C1CCS(=O)(=O)C1 (configuration not stated)	nt	nt	-1.1%	nt	nt
CCCCS(=O)(=O)Nc1ccc(C)cn1	-50.8*	-5.8%	-0.5%	?	-7.0%
COc1c(-c2ccc(O)c(O)c2)oc2cc(O)cc(O)c2c1=O	1.1	2.7%	?	nt	35.5µM*
COc1ccc2c(c1)CC/C(=C\Nc1ccc3c(c1)OCO3)C2=O	-49.0*	4.3%	-0.9%	-13.8%	?
CC[C@H](C)[C@H](NC(=O)[C@H](Cc1ccc(O)cc1)NC(=O)CNC(=O)[C@@H]1CCCN1C(=O)[C@H](CC(=O)O)NC(=O)[C@@H](N)CS)C(=O)NCC(=O)N[C@@H](CO)C(=O)N[C@@H](CCCN=C(N)N)C(N)=O	-0.5	-1.5%	nt	nt	nt
N#Cc1c(N(CCO)CCO)nc(N)c2c(N)nc3c(c12)CC(=O)N3Cc1cccs1	-31.1*	1.8%	-0.4%	nt	?
CCOC(=O)NC1(NC2CCCCC2)Oc2ccccc2O1	-6.3	2.5%	0.0%	3.0%	8.91µM*
Cc1cc(SCC(=O)N/N=C/c2ccc(O)c(O)c2)nc2ccccc12	-0.1	nt	0.5%	nt	?
COc1ccc(S(=O)(=O)Nc2cc(C(C)C)c(O)cc2C)cc1	3.7	-2.2%	-0.3%	-9.2%	19.8µM*
CC(C)(C)c1cc(CN2CCCCC2)cc(C(C)(C)C)c1O	-56.3*	3.5%	0.3%	-5.0%	-9.8%
O=C(OCC(=O)N1CCCCC1)c1cc2ccccc2cc1O	1.7	-0.5%	3.2%	5.4%	-5.0%
CCc1oc(C(=O)O)cc1COC	-0.2	-5.8%	0.1%	-1.9%	0.1%
Nc1ccc(S(=O)(=O)NNC(=O)C(=O)NNc2ccccn2)cc1	-5.9	-4.8%	0.2%	-4.5%	3.16µM*
Cc1ccc(C(=O)C(OC(=O)c2c(C)cc(=O)oc2C)c2ccccc2)cc1 (configuration not stated)	-0.2	-3.1%	0.2%	?	19.4%
Cc1[nH]n(-c2ccccc2)c(=O)c1C(C[N+](=O)[O-])c1ccc(F)cc1 (configuration not stated)	-19.2	-2.7%	-0.2%	-7.9%	3.2%
COc1ccc(C(C)NC(=O)c2ccc([N+](=O)[O-])cc2)cc1OC (configuration not stated)	3.5	6.2%	-0.4%	-10.4%	-1.7%
CC(/C=C/c1ccccc1)=N\NC(N)=S	-0.5	-9.8%	8.91µM*	?	-19.9%
C=C/C1=C/Cc2ccccc2[C@H](C[N+](=O)[O-])C(C(C)=O)(C(=O)OC)C1 (some centres not stated)	1.7	-8.5%	nt	nt	nt
CCOC(=O)/C=C(\C)Sc1cc(=O)oc2ccccc12	0.8	-3.3%	-0.2%	-2.4%	-2.2%
Cc1ccccc1N1C(=O)CC(N(O)c2ccccc2)C1=O (configuration not stated)	-2.1	-2.3%	-0.3%	-0.4%	3.95µM*
SMILES	FBPA coupling cs	aGlu spleen mod	B2AR arrestin	GAA inh	GAA glycogen mod
Cc1cc(=O)n(CC(C)C)c(O)c1C#N	-32.8*	-2.3%	-0.2%	0.6%	0.2%
O=C(NCc1cccnc1)Nc1ccc2c(c1)OCO2	0.0	5.4%	-0.2%	-1.2%	9.6%
CCOC(=O)C(C(=O)OCC)N(Cc1cc(OC)ccc1OC)C(=O)C1CC(CO[Si](C)(C)C(C)(C)C)=CN1C(=O)OC(C)(C)C (configuration not stated)	-6.2	3.2%	nt	nt	nt
COc1ccc(-c2ccnc3nc(Sc4ncc(C(F)(F)F)cc4Cl)nn23)cc1	-5.9	-0.8%	-1.8%	?	-11.2%
CCCCCC(=O)/C=C/[C@@H]1[C@@H](C/C=C\CCCC(=O)O)[C@@H](O)C[C@H]1O	3.3	1.0%	nt	nt	nt
CCOC(=O)c1[nH]nc(-c2cc(CC)c(O)cc2O)c1-c1cscn1	-23.8	7.0%	0.0%	-5.0%	12.5µM*
COc1cccc(OC)c1C(=O)Nc1ccc(S(=O)(=O)Nc2nccc(C)n2)cc1	nt	nt	nt	nt	-7.4%[76.3 µM]
Brc1csc(/C=N/Nc2nc3ccccc3s2)c1	-3.7	-1.7%	0.3%	-2.3%	?
COc1ccc(C(=O)Oc2c(CN3CCOCC3)cc(Cl)c3cccnc23)cc1	-1.0	-8.5%	?	0.9%	-1.8%
O=S(=O)(Nc1ccccc1F)c1ccc(Cl)nc1	nt	nt	-0.1%	nt	nt
COc1ccccc1N1CCN(C(=O)CCC(=O)O)CC1	-4.3	-0.9%	0.2%	3.7%	-2.2%
Cc1ccc(-c2nnc(Nc3ccc(C(N)=O)cc3)c3ccccc23)cc1S(=O)(=O)NCC1CCCO1 (configuration not stated)	-1.5	-2.0%	-1.0%	?	-4.3%
Cc1cc(NS(=O)(=O)c2ccccc2)c(C)c(Cl)c1O	2.1	8.1%	0.2%	-1.4%	44.7µM*
CC1(C)OC(=O)C(=NNc2ccc(O)cc2)C(=O)O1	6.2	-11.6%	-0.4%	-3.1%	11.1µM*
Nc1ccc2c(c1)OC1(CCCC1)O2	-4.0	-12.2%	-0.5%	14.0%	31.4µM*
CCN(CC)c1ccc(NC(=O)COC(=O)C23CCC(=O)N2c2ccccc2S3)cc1 (configuration not stated)	-32.1*	-17.4%	0.1%	7.4%	-7.3%
